The text below walks through data of PubChem BioAssay.

Test [1] can be described thus: compounds binding Alexa647 anti-His antibody – biochemical, small-molecule microarray, 635 nm fluorescence, artefact control for SMM control protein annotation, primary screen (AID 1128).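 Also: score merges feature fluorescence with signal-to-noise for each printed compound spot.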 To be noted: higher = more signal.
For test [2], the system named is Human papillomavirus type 1a E7 protein (residues 1-88). The test can be described thus: HPV1a E7 small-molecule binders, primary screen, biochemical, small-molecule microarray, residues 1-88, 635 nm (AID 1129). To be noted: small-molecule microarray binding, fluorescence 635 nm; higher = more signal.
Test [3] has as its target Focal adhesion kinase 1 (Homo sapiens) (UniProt Q05397). The test can be described thus: PTK2 protein binding on printed compound slides – biochemical, small-molecule microarray, 635/667 nm fluorescence, BSA, DTT, primary screen (AID 1130).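 Also: composite of spot emission at 667 nm and signal to noise over triplicate slides.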 To be noted: 635 nm fluorescence, higher = more signal.
For test [4], the system named is Fibrinogen (Alexa647-labelled). Briefly: Alexa647-fibrinogen binding to printed small molecules – biochemical, small-molecule microarray, 635/667 nm fluorescence, artefact control for SMM control-protein annotation, profiling panel (AID 1131).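 Also: z-score merges 667 nm fluorescence with per-spot signal-to-noise over triplicate slides.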 To be noted: fibrinogen-A647 binding fluorescence, higher = more signal.
Test [5] has as its target Follistatin (Homo sapiens) (UniProt P19883). The test can be described thus: FST protein binding to printed compounds – biochemical, small-molecule microarray, 635/667 nm fluorescence, primary screen (AID 1132). Particulars: 635 nm fluorescence, higher = more signal.
For test [6], the target named is Fibroblast growth factor 2 (Homo sapiens) (UniProt P09038). Briefly: basic fibroblast growth factor binding to printed compounds – biochemical, small-molecule microarray, 635/667 nm fluorescence, primary screen (AID 1133). To be noted: FGF2, fluorescence 635/667, higher = more signal.
Chain of Fibroblast growth factor 2 (Homo sapiens) (P09038 whole entry, looked up): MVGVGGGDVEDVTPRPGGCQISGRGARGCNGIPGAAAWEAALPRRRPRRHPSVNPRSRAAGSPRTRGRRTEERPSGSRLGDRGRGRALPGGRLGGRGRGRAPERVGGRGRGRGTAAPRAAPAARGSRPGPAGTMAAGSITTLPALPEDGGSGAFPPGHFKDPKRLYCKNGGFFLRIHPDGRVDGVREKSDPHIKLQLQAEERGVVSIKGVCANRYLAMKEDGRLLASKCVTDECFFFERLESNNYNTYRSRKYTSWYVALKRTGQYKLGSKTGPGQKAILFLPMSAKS
Test [7] in a line: JC-1 mitochondrial potential readout, lung cancer cells – cell-based, A549, JC-1 fluorescence, basal, 24 h, 100 nL, profiling panel (AID 1138).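 Also: A549 lung adenocarcinoma cells under basal conditions with no added stimulus; test concentration not given here.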 Particulars: higher = more signal.
The subject of the next test is Lefty1. Briefly: Lefty1 protein binding to printed compounds – biochemical, small-molecule microarray, 635/667 nm fluorescence, primary screen (AID 1139). To be noted: fluorescence 635/667, higher = more signal.
For test [8], the system named is wheat germ agglutinin (Triticum aestivum), Alexa647-labelled. Briefly: Alexa647-WGA lectin binding to printed small molecules – biochemical, small-molecule microarray, 635/667 nm fluorescence, artefact control for SMM control-protein annotation, profiling panel (AID 1140).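 Also: score merges 667 nm feature emission with signal to noise over triplicate slides.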 Particulars: WGA-A647 binding, 635 nm fluorescence, higher = more signal.
Test [9] concerns the target Luciferin 4-monooxygenase (Photinus pyralis) (UniProt P08659). The test can be described thus: inhibition of purified Photinus pyralis luciferase – biochemical, luminescence, purified enzyme, 2006 set, primary screen (AID 1141).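 Also: cell-free assay with purified firefly luciferase at 100 ng per well in PBS; test concentration not given here.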 Particulars: purified firefly luciferase, SteadyGlo luminescence, 30 min; higher = more signal, called active from +8 up or from −8 down.
In test [10] the test system is Wnt5a (protein binding on small-molecule microarray). The test can be described thus: small molecules binding Wnt5a protein – biophysical, small-molecule microarray, 635/667 nm fluorescence, primary screen (AID 1142).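 Also: fluorescence read at 667 nm with signal to noise per printed feature.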 To be noted: 635 nm fluorescence, higher = more signal.
Test [11] can be described thus: ATP-based viability of Huh7 replicon cells – cell-based, CellTiter-Glo luminescence, basal, 48 h, cytotoxicity control for HCV replication inhibitor project, primary screen (AID 1143).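 Also: Huh7 hepatoma cells carrying a hepatitis C replication reporter with no stimulus; test concentration not given here.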 Particulars: higher = more signal, called active from +8 up or from −8 down. On the technique in general: In antiviral work, replicon cells carry a viral genome segment that copies itself.

Test [12] is described as follows: Pseudomonas biofilm growth suppression – PAO1 strain, BacTiter-Glo luminescence, LB-PBS, primary screen (AID 1144). To be noted: P. aeruginosa PAO1 biofilm, 12 h, higher = more signal.
Test [13] in a line: basal CRE-LacZ reporter activity in PC12 – cell-based, unstimulated, primary screen (AID 1145). To be noted: no forskolin, luminescence, 4.5 h, higher = more signal, called active from +8 up or from −8 down.
Test [14] is described as follows: forskolin-driven CRE-LacZ activity in PC12 – cell-based, CRE-LacZ reporter, forskolin-stimulated, primary screen (AID 1146).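 Also: PC12 cells with 6xCRE LacZ reporter stimulated by forskolin 10 µM; beta-galactosidase reporter signal reflecting CREB driven transcription.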 Particulars: luminescence, 4.5 h, higher = more signal, called active from +8 up or from −8 down.
In test [15] the target is Streptavidin (Streptomyces avidinii) (UniProt P22629). Briefly: compounds binding control protein streptavidin – biophysical, small-molecule microarray, 635/667 nm fluorescence, artefact control for SMM compound annotation, primary screen (AID 1147).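 Also: signal reflects streptavidin binding to arrayed compounds as a control protein.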 Particulars: higher = more signal.
Chain of Streptavidin (Streptomyces avidinii) (P22629 whole entry, looked up): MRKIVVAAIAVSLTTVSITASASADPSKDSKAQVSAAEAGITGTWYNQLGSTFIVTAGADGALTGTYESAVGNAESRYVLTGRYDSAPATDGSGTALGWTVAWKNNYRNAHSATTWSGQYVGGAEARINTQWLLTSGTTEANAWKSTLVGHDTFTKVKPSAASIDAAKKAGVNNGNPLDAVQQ
Test [16] in a line: probe aInhba binding on compound microarray – biochemical, small-molecule microarray, 635/667 nm fluorescence, primary screen (AID 1148).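 Also: score merges 667nm spot fluorescence with signal-to-noise for antibody binding to printed compounds.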 Particulars: higher = more signal.
The target of test [17] is Torsin-1A (Homo sapiens) (UniProt O14656). The test can be described thus: TOR1A wild-type binding on microarray – cell lysate, small-molecule microarray, lysate, 635/667 nm, primary screen (AID 1149). To be noted: COS7 hTOR1A-WT lysate, 635 nm fluorescence, higher = more signal.
Chain of Torsin-1A (Homo sapiens) (O14656 whole entry, looked up): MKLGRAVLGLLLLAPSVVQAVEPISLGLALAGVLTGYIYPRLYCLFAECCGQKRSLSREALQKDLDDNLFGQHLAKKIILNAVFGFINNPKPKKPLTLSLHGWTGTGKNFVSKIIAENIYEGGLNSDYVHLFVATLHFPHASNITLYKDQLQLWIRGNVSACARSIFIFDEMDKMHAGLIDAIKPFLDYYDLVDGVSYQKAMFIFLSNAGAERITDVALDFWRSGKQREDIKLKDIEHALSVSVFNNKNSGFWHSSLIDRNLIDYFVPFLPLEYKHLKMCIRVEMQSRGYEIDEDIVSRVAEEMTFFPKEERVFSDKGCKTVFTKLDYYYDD
For test [18] the target is unchanged. The test can be described thus: torsin A mutant lysate binding on microarrays – cell lysate, small-molecule microarray, COS7 lysate, 635/667 nm fluorescence, primary screen (AID 1150).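 Also: score pools 667 nm emission and signal to noise measuring lysate protein binding.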 To be noted: COS7 hTOR1A mutant lysate, 635 nm fluorescence, higher = more signal.
The test system of test [19] is Sonic hedgehog protein (Shh). The test can be described thus: Sonic hedgehog microarray binding compounds – biochemical, small-molecule microarray, 635/667 nm fluorescence, primary screen (AID 1151).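 Also: Shh protein binding to compounds spotted on small-molecule microarray slides; score combines spot fluorescence intensity with signal-to-noise across triplicate slides.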 Particulars: 635 nm fluorescence, higher = more signal.

Calls of active or inactive are those of the source. Unless noted, no rule for the calls is given here.

Chain of Luciferin 4-monooxygenase (Photinus pyralis) (P08659 whole entry, looked up): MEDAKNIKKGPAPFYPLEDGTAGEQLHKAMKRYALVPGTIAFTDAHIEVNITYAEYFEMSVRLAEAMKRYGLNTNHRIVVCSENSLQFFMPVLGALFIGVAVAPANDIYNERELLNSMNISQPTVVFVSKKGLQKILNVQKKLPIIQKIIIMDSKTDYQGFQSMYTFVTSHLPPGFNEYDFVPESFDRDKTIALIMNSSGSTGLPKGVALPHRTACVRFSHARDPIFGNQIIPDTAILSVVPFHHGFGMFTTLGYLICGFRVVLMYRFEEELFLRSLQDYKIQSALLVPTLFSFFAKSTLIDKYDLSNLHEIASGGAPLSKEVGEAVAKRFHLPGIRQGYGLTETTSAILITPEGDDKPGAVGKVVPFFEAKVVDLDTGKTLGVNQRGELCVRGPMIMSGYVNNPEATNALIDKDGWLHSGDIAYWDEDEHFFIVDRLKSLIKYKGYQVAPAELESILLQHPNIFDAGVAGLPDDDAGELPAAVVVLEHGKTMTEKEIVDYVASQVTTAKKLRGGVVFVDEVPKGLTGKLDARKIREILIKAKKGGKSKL
Chain of Follistatin (Homo sapiens) (P19883 whole entry, looked up): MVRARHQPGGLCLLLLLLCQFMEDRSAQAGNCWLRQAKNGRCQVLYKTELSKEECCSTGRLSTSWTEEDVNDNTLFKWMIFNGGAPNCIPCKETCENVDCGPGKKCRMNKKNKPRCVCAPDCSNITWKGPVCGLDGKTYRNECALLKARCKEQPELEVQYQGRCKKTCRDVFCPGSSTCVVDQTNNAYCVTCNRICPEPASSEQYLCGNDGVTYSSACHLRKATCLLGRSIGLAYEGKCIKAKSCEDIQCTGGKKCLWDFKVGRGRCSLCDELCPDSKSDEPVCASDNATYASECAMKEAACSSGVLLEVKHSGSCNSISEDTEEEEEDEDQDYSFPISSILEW
Chain of Focal adhesion kinase 1 (Homo sapiens) (Q05397 whole entry, looked up): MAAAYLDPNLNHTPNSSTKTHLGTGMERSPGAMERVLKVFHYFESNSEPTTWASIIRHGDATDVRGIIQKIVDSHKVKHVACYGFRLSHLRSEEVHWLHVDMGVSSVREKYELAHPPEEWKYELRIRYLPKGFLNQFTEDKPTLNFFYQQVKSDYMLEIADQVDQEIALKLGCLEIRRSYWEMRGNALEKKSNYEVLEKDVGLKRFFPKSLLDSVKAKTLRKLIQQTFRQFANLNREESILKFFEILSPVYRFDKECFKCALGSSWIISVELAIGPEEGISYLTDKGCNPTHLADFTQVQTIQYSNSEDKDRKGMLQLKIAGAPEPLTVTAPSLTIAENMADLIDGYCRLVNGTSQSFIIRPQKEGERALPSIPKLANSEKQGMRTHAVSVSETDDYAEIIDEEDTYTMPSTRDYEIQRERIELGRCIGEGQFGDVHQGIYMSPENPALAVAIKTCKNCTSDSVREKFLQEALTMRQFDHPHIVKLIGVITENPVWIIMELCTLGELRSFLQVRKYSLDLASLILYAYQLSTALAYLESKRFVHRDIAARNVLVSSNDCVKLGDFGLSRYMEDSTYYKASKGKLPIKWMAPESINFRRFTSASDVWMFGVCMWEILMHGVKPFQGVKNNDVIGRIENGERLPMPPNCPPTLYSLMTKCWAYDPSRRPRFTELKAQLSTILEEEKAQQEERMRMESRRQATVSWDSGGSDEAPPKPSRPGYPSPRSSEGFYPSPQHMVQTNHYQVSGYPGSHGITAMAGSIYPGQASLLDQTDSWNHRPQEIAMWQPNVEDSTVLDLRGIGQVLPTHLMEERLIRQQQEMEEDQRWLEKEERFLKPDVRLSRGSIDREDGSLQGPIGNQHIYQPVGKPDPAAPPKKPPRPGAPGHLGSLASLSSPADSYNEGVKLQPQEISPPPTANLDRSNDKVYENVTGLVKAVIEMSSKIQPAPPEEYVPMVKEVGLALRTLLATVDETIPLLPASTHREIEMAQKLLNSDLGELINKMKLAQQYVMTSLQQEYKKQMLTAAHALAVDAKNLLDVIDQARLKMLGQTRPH

On to `CC(=O)OC[C@H]1O[C@H](CC=NO[C@H](C)c2cn([C@H](CO)Cc3ccccc3)nn2)C=C[C@@H]1OC(C)=O`, for which the composite z-score in [1] was 0.499; in [2], 0.777; in test [3], -0.0453; in test [4], 0.0573; in test [5], 0.69; in [6] it was 0.494. The composite z-score is 0.732 in the test with Lefty1; 0.439 in [8]; 0.315 in [10]; 1.35 in test [15]; -0.218 in [16]; 0.56 in the test with Torsin-1A (Homo sapiens) [17]. Moreover, the composite z-score turned out to be 0.579 with Torsin-1A (Homo sapiens) [18] and 0.805 in test [19]. The z-score in [7] is -0.866; in test [9], 0.809 (inactive); in test [11], 0.089 (inactive); in test [12] it was -0.738 (inactive); in test [13], 0.839 (inactive); in [14] it was 0.731 (inactive).

As to `CCC(=O)[C@@]1(O)C(=O)N2C(=C3C(=O)OCC[C@@H]31)N(Cc1ccccc1)C(C)=C(C(=O)OC)[C@H]2c1ccccc1`, the composite z-score came to 0.188 in test [1]; 0.405 in test [2]; 1.08 in test [3]; 0.375 in test [4]; 0.538 in [5]; 0.465 in test [6]. Also, the composite z-score in the test with Lefty1 was 0.436; in [8], 0.0183; in test [10], -0.308; in test [15] it was 0.565; in test [16] it was 0.0633; with Torsin-1A (Homo sapiens) [17], 0.578. Further, the composite z-score amounted to 0.224 in the test with Torsin-1A (Homo sapiens) [18] and 0.438 in [19]. In addition, the z-score in test [7] is 0.523; in test [9], -0.901 (inactive); in [11], 0.321 (inactive); in [12] it was -1.51 (inactive); in test [13], 0.513 (inactive); in test [14] it was -0.205 (inactive).

As for `CCOC(=O)NN=C1C[C@@H](O)[C@@H](O)[C@@H]2[C@@H]3C(=O)N(C(C)(C)C)C(=O)[C@@H]3CC[C@H]12`, the composite z-score in test [1] was determined as 0.322; in [2], 0.215; in [3], 0.064; in [4] it was 0.0959; in [5] it was 0.903; in test [6] it was 0.647. Besides, the composite z-score is 0.279 with Lefty1; -0.0123 in test [8]; 0.138 in [10]; 0.344 in [15]; 0.0427 in [16]; 0.446 with Torsin-1A (Homo sapiens) [17]. For the same compound, the composite z-score in the test with Torsin-1A (Homo sapiens) [18] came out at 0.307; in test [19] it was 0.187. Besides, the z-score was 0.233 in test [7]; 0.0659 (inactive) in [9]; -0.0395 (inactive) in [11]; 0.655 (inactive) in [12]; -0.295 (inactive) in test [13]; 0.269 (inactive) in test [14].

On to `CC(CCC(=O)OC[C@H]1O[C@H](C#Cc2ccccc2)C=C[C@@H]1Oc1ccc(C)cc1)=NO[C@H](C)c1cn([C@H](CO)Cc2ccccc2)nn1`, for which the composite z-score in test [1] amounted to 0.126; in test [2], 0.921; in [3], 0.648; in test [4], 0.856; in [5] it was 0.6; in test [6] it was 0.52. Moreover, the composite z-score in the test with Lefty1 was 0.724; in [8] it was 0.442; in test [10] it was -0.313; in test [15], 0.0184; in test [16], -0.149; in the test with Torsin-1A (Homo sapiens) [17] it was -0.234. In addition, the composite z-score worked out at 0.683 with Torsin-1A (Homo sapiens) [18] and 0.327 in [19]. For the same compound, the z-score in test [7] is 0.6; in test [9] it was -0.085 (inactive); in test [11] it was -0.874 (inactive); in test [12], 0.195 (inactive); in test [13] it was 0.15 (inactive); in test [14] it was 1.15 (inactive).

As for `O=C1[C@H]2[C@H]3[C@H](O)[C@H](O)CC(=NOC[C@@H](O)COCc4ccco4)[C@H]3CC[C@H]2C(=O)N1C[C@@H]1CCCO1`, the composite z-score in [1] was 0.605; in test [2], 0.225; in test [3], -0.173; in test [4], -1.27; in test [5], 0.987; in test [6] it was 1.61. Besides, the composite z-score in the test with Lefty1 was 1.34; in [8], -0.23; in test [10], 0.228; in test [15] it was -0.0239; in [16], -0.111; with Torsin-1A (Homo sapiens) [17], 3.31. For the same compound, the results for the composite z-score (in the test with Torsin-1A (Homo sapiens) [18]; in test [19]) were 2.75 and 0.793, respectively. The z-score was -0.644 in test [7]; 1.02 (inactive) in [9]; 0.208 (inactive) in test [11]; -0.136 (inactive) in test [12]; 0.424 (inactive) in test [13]; 0.261 (inactive) in test [14].
